Hit rate of the full screen: of about 13,000 compounds, about 3,200 (25%) showed an effect of 50% or more. Some of the results follow.
system: P. falciparum stage V gametocytes; design: BacTiter-Glo ATP luminescence viability of purified stage V gametocytes in 384-well plates, per cent inhibition versus DMSO; settings: 48 h, 5 µM; inhibitor

First: C[C@@H](CC1CCCCC1)OC(=O)N(C)[C@@H]1CCN(C#N)C1 [TCMDC-138502]
Second: N#Cc1ccccc1N1CCN(C2CCC(NC(=O)c3n[nH]c4cc(C(F)(F)F)ccc34)CC2)CC1 (stereo not shown) [TCMDC-134100]
The “% Inhibition” value of the first is higher: 39.73% for the first, -13.75% for the second.

Compared with COCCCNC(=O)c1ccc(O)c(-c2cc(Cl)cc(Cl)c2)c1 [TCMDC-140158], CCN(CC)CCNC(=O)c1ccc(NC(=O)c2oc3c(Cl)cccc3c2C)cc1 [TCMDC-125463] is higher in “% Inhibition” value: -17.86% for the first, 22.65% for the second.

Compared with Cc1noc(C)c1-c1cccc(CNCc2ccc(-c3ccc(-c4nc5cc(C(F)(F)F)ccc5[nH]4)cc3)cc2)c1.O=C(O)C(F)(F)F [TCMDC-133058], NC(=O)c1ccc(C(=O)Nc2cccc(-c3ccc(-c4nc5ccc(C(F)(F)F)cc5[nH]4)cc3)c2)cc1 [TCMDC-132193] is lower in “% Inhibition” value: 15.98% for the first, -16.46% for the second.

Going from CC(=O)Nc1cccc(C(=O)Nc2ccc(-c3cccc(-c4nc5ccc(C(F)(F)F)cc5[nH]4)c3)cc2)c1 [TCMDC-132140] to CC(=O)N(C)c1cccc(C(=O)Nc2ccc(-c3cccc(-c4nc5ccc(C(F)(F)F)cc5[nH]4)c3)cc2)c1 [TCMDC-137070], the “% Inhibition” value falls from -29.21% to -32.74%.

Going from CC(=O)Nc1cccc(C(=O)Nc2ccc(-c3cccc(-c4nc5c(C)cccc5[nH]4)c3)cc2)c1 [TCMDC-132141] to CC(=O)Nc1cc(C(=O)Nc2cccc(-c3cccc(-c4nc5c(C)cccc5[nH]4)c3)c2)ccc1C [TCMDC-137040], the “% Inhibition” value rises from -0.1401% to 72.59%.

Going from CC(=O)N(C)c1cccc(C(=O)Nc2cccc(-c3cccc(-c4nc5ccc(C(F)(F)F)cc5[nH]4)c3)c2)c1 [TCMDC-137069] to CC(=O)N(C)c1cccc(C(=O)Nc2cccc(-c3ccc(-c4nc5ccc(C(F)(F)F)cc5[nH]4)cc3)c2)c1 [TCMDC-137073], the “% Inhibition” value rises from 42.31% to 81.14%.

First: Cc1cccc2[nH]c(-c3cccc(-c4cccc(NC(=O)c5ccc(C(N)=O)cc5)c4)c3)nc12 [TCMDC-132192]
Second: NC(=O)c1ccc(C(=O)Nc2cccc(-c3cccc(-c4nc5ccc(C(F)(F)F)cc5[nH]4)c3)c2)cc1 [TCMDC-132191]
The “% Inhibition” value of the first is lower: -7.489% for the first, 5.838% for the second.

First: CC(=O)Nc1ccc(C(=O)Nc2cccc(-c3ccc(-c4nc5ccc(F)cc5[nH]4)cc3)c2)cn1 [TCMDC-136826]
Second: CC(=O)Nc1ccc(C(=O)Nc2cccc(-c3cccc(-c4nc5ccc(F)cc5[nH]4)c3)c2)cn1 [TCMDC-136824]
The “% Inhibition” value of the first is higher: -35.51% for the first, -57.69% for the second.

Going from CC(=O)Nc1cc(C(=O)Nc2cccc(-c3cccc(-c4nc5ccc(C(F)(F)F)cc5[nH]4)c3)c2)ccc1C [TCMDC-137039] to CC(=O)Nc1ccc(C(=O)Nc2cccc(-c3cccc(-c4nc5ccc(C(F)(F)F)cc5[nH]4)c3)c2)cn1 [TCMDC-136828], the “% Inhibition” value rises from 68.75% to 75.79%.

First: CC(=O)Nc1ccc(C(=O)Nc2cccc(-c3ccc(-c4nc5ccc(C(F)(F)F)cc5[nH]4)cc3)c2)cn1 [TCMDC-136832]
Second: CC(=O)Nc1ccc(C(=O)Nc2ccc(-c3cccc(-c4nc5ccc(C(F)(F)F)cc5[nH]4)c3)cc2)cn1 [TCMDC-136829]
The “% Inhibition” value of the first is higher: 60.22% for the first, 5.637% for the second.

First: NC(=O)c1cccc(C(=O)Nc2cccc(-c3cccc(-c4nc5ccc(C(F)(F)F)cc5[nH]4)c3)c2)c1 [TCMDC-132199]
Second: O=C(Nc1cccc(-c2cccc(-c3nc4ccc(C(F)(F)F)cc4[nH]3)c2)c1)c1ccncc1 [TCMDC-136963]
The “% Inhibition” value of the first is lower: -28.51% for the first, -4.28% for the second.

First: CCc1c(C(=O)NC2CCC(N3CCC(c4ccccc4C)CC3)CC2)[nH]c2ccc(Br)cc12 (stereo not shown) [TCMDC-133530]
Second: Brc1ccc(Nc2nc(NCC3CCCO3)c3ccccc3n2)cc1 (stereo not shown) [TCMDC-124563]
The “% Inhibition” value of the first is lower: -72.63% for the first, 15.52% for the second.

Compared with CC(CNC(=O)C(c1cc2ccccc2o1)N1CCN(C(c2ccccc2)c2ccccc2)CC1)c1ccccc1 (stereo not shown) [TCMDC-141010], Oc1cccc(Nc2nc(NCc3ccccc3)c3ccccc3n2)c1 [TCMDC-125640] is higher in “% Inhibition” value: 11.08% for the first, 36.33% for the second.

First: O=C(Nc1ccc(C(F)(F)F)cc1)c1cccc(S(=O)(=O)NC2CCN(Cc3ccccc3)C2)c1 (stereo not shown) [TCMDC-132484]
Second: CNC(=O)Cc1ccc(C(=O)Nc2cccc(-c3cccc(-c4nc5ccc(C(F)(F)F)cc5[nH]4)c3)c2)cc1 [TCMDC-137074]
The “% Inhibition” value of the first is lower: -13.38% for the first, 50.29% for the second.

Going from O=S(=O)(c1ccccc1)C1CC1 [TCMDC-132010] to Cl.Oc1cccc(Nc2nc(NCC3CCCO3)c3ccccc3n2)c1 (stereo not shown) [TCMDC-123641], the “% Inhibition” value falls from 2.082% to -25.34%.

Compared with CSc1nnc2n(Cc3ccccc3)c(=O)c3c(n12)-c1ccccc1CC31CCCCC1 [TCMDC-125076], Oc1ccc2nc(Nc3ccccc3)nc(NCCc3ccccc3)c2c1 [TCMDC-138404] is higher in “% Inhibition” value: -1.112% for the first, 68.97% for the second.

First: O=C(CSc1nc2ccccc2c(=O)n1CC1CCCO1)Nc1cc(C(F)(F)F)ccc1Cl (stereo not shown) [TCMDC-123732]
Second: Nc1c2ccccc2nc2cc(C(F)(F)F)ccc12 [TCMDC-142006]
The “% Inhibition” value of the first is lower: -97.98% for the first, 51.79% for the second.

Compared with O=C(Nc1cccc(-c2ccc(-c3nc4ccc(C(F)(F)F)cc4[nH]3)cc2)c1)Nc1ccc(F)c(F)c1F [TCMDC-133224], O=C(Nc1ccc(-c2cccc(-c3nc4ccc(C(F)(F)F)cc4[nH]3)c2)cc1)Nc1ccc(F)c(F)c1F [TCMDC-133228] is lower in “% Inhibition” value: -27.79% for the first, -36.32% for the second.

Going from O=C(Nc1cccc(-c2cccc(-c3nc4ccc(C(F)(F)F)cc4[nH]3)c2)c1)Nc1ccc(F)c(F)c1F [TCMDC-133229] to COc1ccc(NC(=O)Nc2ccc(-c3cccc(-c4nc5ccccc5[nH]4)c3)cc2)cc1 [TCMDC-133250], the “% Inhibition” value falls from 80.27% to -9.476%.

Compared with OCCN1CCN(Cc2ccc(-c3ccc(-c4nc5ccc(C(F)(F)F)cc5[nH]4)s3)cc2)CC1 [TCMDC-133034], CC(O)C1CCCCN1C(=O)c1ccc(-c2ccc(-c3nc4ccccc4[nH]3)s2)cc1 (stereo not shown) [TCMDC-132330] is lower in “% Inhibition” value: 6.44% for the first, -3.595% for the second.

First: O=C(Nc1ccc(Cn2ncc(N3CCCNCC3)c(Cl)c2=O)cc1)Nc1cccc(C(F)(F)F)c1 [TCMDC-141925]
Second: O=C(Nc1ccc(Br)cc1)Nc1ccc(Cn2ncc(N3CCCNCC3)c(Cl)c2=O)cc1 [TCMDC-133329]
The “% Inhibition” value of the first is lower: -42.22% for the first, -9.301% for the second.

First: NC(=O)c1ccc(C(=O)Nc2cccc(-c3csc(-c4nc5ccccc5[nH]4)c3)c2)cc1 [TCMDC-132400]
Second: COc1ccc(Nc2ncc3c(-c4cccc(NC(=O)c5ccc(N)cc5)c4)c[nH]c3n2)cc1OC [TCMDC-135250]
The “% Inhibition” value of the first is higher: -14.2% for the first, -78.65% for the second.

First: Cc1cc(C(F)(F)F)n2nc(C(=O)N(C)Cc3cncn3Cc3ccc(F)cc3)cc2n1 [TCMDC-132466]
Second: CCNc1cc(C)nc(Nc2ccc(NC(=O)c3ccco3)cc2)n1 [TCMDC-124982]
The “% Inhibition” value of the first is higher: 29.43% for the first, -6.858% for the second.

Compared with Cc1ccc(N2CCc3c(-c4cc5cccnc5nc4C)cc(C)nc32)c(Cl)c1 [TCMDC-136379], COc1ccc(Nc2nc(N3CCCC3)c3ccccc3n2)cc1.Cl [TCMDC-124381] is lower in “% Inhibition” value: 19.51% for the first, -67.29% for the second.

Going from COc1ccc(C=C2SC(=O)NC2=Nc2ccccc2)c(OC)c1 [TCMDC-123697] to CCN1CCN(c2cc(C)c3cc(NC(=O)C=Cc4cccc(OC)c4OC)ccc3n2)CC1 [TCMDC-123803], the “% Inhibition” value falls from 23.55% to -23.17%.

Compared with Oc1ccc2nc(NCCCc3ccccc3)nc(NCCc3ccccc3)c2c1 [TCMDC-138406], Oc1ccc2nc(NCCCc3ccccc3)nc(NCCCc3ccccc3)c2c1 [TCMDC-138382] is lower in “% Inhibition” value: 91.92% for the first, 90.22% for the second.

Compared with Cl.Oc1ccc(Nc2nc(NCC3CCCO3)c3ccccc3n2)cc1 (stereo not shown) [TCMDC-123730], Oc1ccc(Nc2nc(NCc3ccco3)c3ccccc3n2)cc1 [TCMDC-124015] is lower in “% Inhibition” value: 79.07% for the first, -74.78% for the second.

Compared with NC1CCN(c2nc(NCCCc3ccc(O)cc3)nc(NCc3cccc4ccccc34)n2)CC1 [TCMDC-133393], Cl.Oc1ccc(Nc2nc(N3CCCC3)c3ccccc3n2)cc1 [TCMDC-123532] is higher in “% Inhibition” value: 0.2406% for the first, 79.67% for the second.

First: Cl.OCCNc1nc(Nc2cccc(O)c2)nc2ccccc12 [TCMDC-123747]
Second: Cl.OCCNc1nc(Nc2ccccc2)nc2ccccc12 [TCMDC-123749]
The “% Inhibition” value of the first is lower: -37.65% for the first, 91.01% for the second.

Going from CC(=O)Nc1sc(C)c(C)c1CN1CCc2ccccc2C1 [TCMDC-124498] to CCCc1cc(C(=O)N[C@@H](Cc2ccccc2)[C@H](O)CNC(C)C)c(F)c(N2CCCC2=O)c1 [TCMDC-135418], the “% Inhibition” value rises from -41.39% to 10.92%.

Going from CSCCC(C(=O)O)N1C(=O)c2ccccc2C1=O (stereo not shown) [TCMDC-125514] to CCCC1N=C(N)N=C(N)N1c1cccc([N+](=O)[O-])c1 (stereo not shown) [TCMDC-131299], the “% Inhibition” value falls from -25.71% to -55.59%.

First: O=c1cc(NCCCNCc2cccc(SC(F)(F)F)c2)[nH]c2ccccc12 [TCMDC-139420]
Second: CC1CC(NCCCNc2cc(=O)c3ccccc3[nH]2)c2c(Cl)c(Cl)cc(Cl)c21 (stereo not shown) [TCMDC-139486]
The “% Inhibition” value of the first is lower: -38.07% for the first, 41.94% for the second.

Compared with CCC(C)OC(=O)C1=C(C)NC2=C(C(=O)CC(c3ccc(OC)c(OC)c3)C2)C1c1ccc(C)o1 (stereo not shown) [TCMDC-123735], CC(O)C(=O)O.CCOc1ccc2nc3cc(N)ccc3c(N)c2c1 [TCMDC-123983] is lower in “% Inhibition” value: 31.33% for the first, 24.81% for the second.

First: Cl.OCCNc1nc(Nc2ccc(Cl)cc2)nc2ccccc12 [TCMDC-125389]
Second: Cl.OCCNc1nc(Nc2ccc(F)cc2)nc2ccccc12 [TCMDC-123640]
The “% Inhibition” value of the first is higher: 1.912% for the first, -1.104% for the second.

Going from C(=N\Nc1nccc2sc(-c3cccnc3)cc12)/c1ccncc1 [TCMDC-135305] to CCOc1ccc2nc3cc(NC(=O)c4ccco4)ccc3c(N)c2c1 [TCMDC-125004], the “% Inhibition” value rises from -45.13% to 120.6%.

First: O=C(Nc1ccc(Oc2ccc(OC(F)(F)F)cc2)cc1)c1ccco1 [TCMDC-124049]
Second: Nc1cc(C(F)(F)F)ccc1Cl [TCMDC-123950]
The “% Inhibition” value of the first is lower: 6.868% for the first, 13.58% for the second.

Going from Nc1ccc2c(N)c3ccccc3nc2c1 [TCMDC-132034] to CCOc1ccc2nc3cc([N+](=O)[O-])ccc3c(N)c2c1 [TCMDC-125852], the “% Inhibition” value rises from 26.54% to 122.1%.

Going from CCOc1cc(N)c2nc3ccc([N+](=O)[O-])cc3cc2c1 [TCMDC-138134] to O=[N+]([O-])c1ccc2nccnc2c1 [TCMDC-123943], the “% Inhibition” value falls from 64.78% to 28.42%.

Source: publication PMC4552634, “A New Set of Chemical Starting Points with Plasmodium falciparum Transmission-Blocking Potential for Antimalarial Drug Discovery” (PLoS ONE, 2015)
